# According to PMC7862700, “An all-to-all approach to the identification of sequence-specific readers for epigenetic DNA modifications on cytosine”:
# Key:
# Test in all cases: DAPPL (digital affinity profiling via proximity ligation, sequencing); 10 mM Tris-HCl pH 7.5, 50 mM NaCl, 1 mM DTT, 4% glycerol, room temperature, 30 min; GST-TFs on glutathione beads, 16-mer random dsDNA library, 0.1% formaldehyde crosslink after washing; high values mean tight binding
# [1] = target: T1, FLI1 (Homo sapiens, UniProt Q01543 1-452); conditions: protein: recombinant; tags: N-terminal GST; dsDNA, one strand shown
# T1 sequence: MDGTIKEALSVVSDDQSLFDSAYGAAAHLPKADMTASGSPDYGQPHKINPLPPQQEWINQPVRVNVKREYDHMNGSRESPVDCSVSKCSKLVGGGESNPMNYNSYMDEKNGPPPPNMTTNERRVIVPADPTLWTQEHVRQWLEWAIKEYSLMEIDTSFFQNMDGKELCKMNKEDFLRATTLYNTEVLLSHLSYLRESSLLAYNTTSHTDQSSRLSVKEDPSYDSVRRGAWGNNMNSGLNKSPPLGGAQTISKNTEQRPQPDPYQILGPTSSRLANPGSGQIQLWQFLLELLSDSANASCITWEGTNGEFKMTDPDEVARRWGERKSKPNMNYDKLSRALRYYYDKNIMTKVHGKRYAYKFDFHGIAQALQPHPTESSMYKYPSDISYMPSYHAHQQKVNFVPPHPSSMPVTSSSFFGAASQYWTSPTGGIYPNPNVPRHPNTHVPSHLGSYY
# Method in brief: (§1)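 A tag-only sample was pooled with DNA-barcoded human transcription factors that had been expressed in yeast as GST fusions and captured on glutathione beads. The pools were incubated for 30 min at room temperature with 200 nmole of a random double-stranded 16-mer DNA library in Tris/NaCl/DTT/glycerol buffer, then washed, crosslinked with 0.1% formaldehyde, proximity-ligated (BsaI/T4 ligase, 1 h, 37 °C), PCR-amplified and sequenced on an Illumina NextSeq500. Binding signal is each hexamer's read frequency for a factor divided by its frequency for the tag-only sample.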
# [2] = target: T2, ELK1 (Homo sapiens, UniProt P19419 1-428); conditions: protein: recombinant; tags: N-terminal GST; dsDNA, one strand shown
# T2 sequence: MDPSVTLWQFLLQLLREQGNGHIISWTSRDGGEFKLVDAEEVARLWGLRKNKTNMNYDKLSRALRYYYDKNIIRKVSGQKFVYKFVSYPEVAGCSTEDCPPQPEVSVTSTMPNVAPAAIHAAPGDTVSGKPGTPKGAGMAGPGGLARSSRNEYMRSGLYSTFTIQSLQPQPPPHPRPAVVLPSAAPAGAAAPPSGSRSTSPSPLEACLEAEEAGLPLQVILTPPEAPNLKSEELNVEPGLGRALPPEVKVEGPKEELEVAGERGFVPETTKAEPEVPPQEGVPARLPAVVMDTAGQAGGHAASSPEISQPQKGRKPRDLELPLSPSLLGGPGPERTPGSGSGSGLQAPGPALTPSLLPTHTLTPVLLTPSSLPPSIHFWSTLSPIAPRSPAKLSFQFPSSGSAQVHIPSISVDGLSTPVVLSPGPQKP
# Method in brief: as §1
# [3] = target: T3, GABPA (Homo sapiens, UniProt Q06546 1-454); conditions: protein: recombinant; tags: N-terminal GST; dsDNA, one strand shown
# T3 sequence: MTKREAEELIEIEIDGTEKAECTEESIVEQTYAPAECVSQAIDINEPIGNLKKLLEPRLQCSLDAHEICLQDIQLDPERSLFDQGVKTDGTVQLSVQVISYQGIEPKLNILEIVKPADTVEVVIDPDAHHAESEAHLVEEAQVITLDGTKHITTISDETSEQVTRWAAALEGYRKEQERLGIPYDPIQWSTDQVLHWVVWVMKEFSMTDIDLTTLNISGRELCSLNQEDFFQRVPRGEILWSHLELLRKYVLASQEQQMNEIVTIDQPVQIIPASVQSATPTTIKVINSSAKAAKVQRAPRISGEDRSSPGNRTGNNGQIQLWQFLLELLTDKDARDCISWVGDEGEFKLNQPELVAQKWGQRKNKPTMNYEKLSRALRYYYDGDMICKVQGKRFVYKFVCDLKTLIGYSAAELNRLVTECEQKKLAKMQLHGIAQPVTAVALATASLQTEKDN
# Method in brief: as §1
# [4] = target: T4, ERG (Homo sapiens, UniProt P11308 1-479); conditions: protein: recombinant; tags: N-terminal GST; dsDNA, one strand shown
# T4 sequence: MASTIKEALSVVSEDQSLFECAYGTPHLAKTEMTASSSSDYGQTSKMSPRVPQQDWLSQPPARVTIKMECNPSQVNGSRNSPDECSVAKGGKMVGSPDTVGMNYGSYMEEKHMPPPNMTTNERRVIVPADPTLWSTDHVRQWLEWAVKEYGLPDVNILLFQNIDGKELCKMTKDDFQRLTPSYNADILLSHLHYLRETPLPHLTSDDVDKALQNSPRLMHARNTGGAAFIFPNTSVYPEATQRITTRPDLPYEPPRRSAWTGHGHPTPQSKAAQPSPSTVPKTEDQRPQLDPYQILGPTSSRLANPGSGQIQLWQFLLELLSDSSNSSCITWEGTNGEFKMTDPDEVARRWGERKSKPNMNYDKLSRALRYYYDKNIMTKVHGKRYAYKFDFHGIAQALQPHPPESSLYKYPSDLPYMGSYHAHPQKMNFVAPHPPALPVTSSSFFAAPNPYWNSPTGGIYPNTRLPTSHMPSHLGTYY
# Method in brief: as §1
# [5] = target: ELF1 (Homo sapiens, UniProt P32519 1-619); conditions: protein: recombinant; tags: N-terminal GST; dsDNA, one strand shown
# Method in brief: as §1
# [6] = target: T5, EHF (Homo sapiens, UniProt Q9NZC4 1-300); conditions: protein: recombinant; tags: N-terminal GST; dsDNA, one strand shown
# T5 sequence: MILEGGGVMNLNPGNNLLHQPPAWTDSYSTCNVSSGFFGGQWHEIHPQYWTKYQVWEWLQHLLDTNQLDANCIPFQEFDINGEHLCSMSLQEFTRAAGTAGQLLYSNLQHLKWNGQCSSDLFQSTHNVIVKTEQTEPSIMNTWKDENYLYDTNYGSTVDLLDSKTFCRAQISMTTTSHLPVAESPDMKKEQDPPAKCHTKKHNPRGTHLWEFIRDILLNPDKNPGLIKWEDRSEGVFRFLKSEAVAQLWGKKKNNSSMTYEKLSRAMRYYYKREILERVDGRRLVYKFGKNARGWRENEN
# Method in brief: as §1
# [7] = target: SPI1 (Homo sapiens, UniProt P17947 1-270); conditions: protein: recombinant; tags: N-terminal GST; dsDNA, one strand shown
# Method in brief: as §1
# [8] = target: SPIB (Homo sapiens, UniProt Q01892 1-262); conditions: protein: recombinant; tags: N-terminal GST; dsDNA, one strand shown
# Method in brief: as §1
# [9] = target: T6, ELK3 (Homo sapiens, UniProt P41970 1-407); conditions: protein: recombinant; tags: N-terminal GST; dsDNA, one strand shown
# T6 sequence: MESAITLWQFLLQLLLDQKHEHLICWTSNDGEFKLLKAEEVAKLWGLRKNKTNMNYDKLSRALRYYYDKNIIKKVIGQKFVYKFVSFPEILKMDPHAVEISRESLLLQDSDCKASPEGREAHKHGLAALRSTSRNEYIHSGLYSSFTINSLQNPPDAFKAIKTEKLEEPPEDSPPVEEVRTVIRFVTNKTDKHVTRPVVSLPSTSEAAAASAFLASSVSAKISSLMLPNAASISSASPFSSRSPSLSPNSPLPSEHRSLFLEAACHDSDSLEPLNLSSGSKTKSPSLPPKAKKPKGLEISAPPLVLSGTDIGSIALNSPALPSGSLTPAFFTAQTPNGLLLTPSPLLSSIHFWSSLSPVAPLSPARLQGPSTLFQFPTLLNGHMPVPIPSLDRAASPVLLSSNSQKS
# Method in brief: as §1
# [10] = target: T7, FEV (Homo sapiens, UniProt Q99581 1-238); conditions: protein: recombinant; tags: N-terminal GST; dsDNA, one strand shown
# T7 sequence: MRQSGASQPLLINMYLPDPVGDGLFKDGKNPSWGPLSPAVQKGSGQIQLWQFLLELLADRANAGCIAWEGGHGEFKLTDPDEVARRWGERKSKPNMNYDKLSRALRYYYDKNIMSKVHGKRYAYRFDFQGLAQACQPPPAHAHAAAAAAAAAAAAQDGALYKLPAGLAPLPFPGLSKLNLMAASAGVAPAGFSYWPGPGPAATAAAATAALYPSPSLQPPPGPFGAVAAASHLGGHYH
# Method in brief: as §1
# [11] = target: ETV5 (Homo sapiens, UniProt P41161 1-510); conditions: protein: recombinant; tags: N-terminal GST; dsDNA, one strand shown
# Method in brief: as §1
# [12] = target: HSF1 (Homo sapiens, UniProt Q00613 1-529); conditions: protein: recombinant; tags: N-terminal GST; chain copies: 3; dsDNA, one strand shown
# Method in brief: as §1
# [13] = target: T8, SPIC (Homo sapiens, UniProt Q8N5J4 1-248); conditions: protein: recombinant; tags: N-terminal GST; dsDNA, one strand shown
# T8 sequence: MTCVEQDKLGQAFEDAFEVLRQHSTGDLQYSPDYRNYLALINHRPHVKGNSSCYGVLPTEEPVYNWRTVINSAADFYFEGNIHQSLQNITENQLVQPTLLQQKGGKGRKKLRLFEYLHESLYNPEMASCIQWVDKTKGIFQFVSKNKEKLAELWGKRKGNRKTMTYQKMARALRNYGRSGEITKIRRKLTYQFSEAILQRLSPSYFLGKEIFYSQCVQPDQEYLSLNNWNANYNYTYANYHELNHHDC
# Method in brief: as §1
# [14] = target: ELF4 (Homo sapiens, UniProt Q99607 1-663); conditions: protein: recombinant; tags: N-terminal GST; dsDNA, one strand shown
# Method in brief: as §1
# [15] = target: T9, ELK4 (Homo sapiens, UniProt P28324-2 1-405); conditions: protein: recombinant; tags: N-terminal GST; dsDNA, one strand shown
# T9 sequence: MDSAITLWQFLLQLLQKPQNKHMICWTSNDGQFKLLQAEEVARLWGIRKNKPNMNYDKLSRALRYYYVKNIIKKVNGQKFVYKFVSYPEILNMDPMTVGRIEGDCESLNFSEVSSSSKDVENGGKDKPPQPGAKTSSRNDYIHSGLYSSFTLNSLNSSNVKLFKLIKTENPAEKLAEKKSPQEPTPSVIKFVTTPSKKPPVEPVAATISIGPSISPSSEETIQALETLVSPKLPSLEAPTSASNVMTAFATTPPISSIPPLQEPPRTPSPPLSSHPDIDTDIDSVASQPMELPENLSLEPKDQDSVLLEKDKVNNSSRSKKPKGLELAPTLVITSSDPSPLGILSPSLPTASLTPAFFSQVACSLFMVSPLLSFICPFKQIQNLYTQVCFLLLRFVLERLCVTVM
# Method in brief: as §1
# [16] = target: T10, ETV2 (Homo sapiens, UniProt O00321 1-342); conditions: protein: recombinant; tags: N-terminal GST; dsDNA, one strand shown
# T10 sequence: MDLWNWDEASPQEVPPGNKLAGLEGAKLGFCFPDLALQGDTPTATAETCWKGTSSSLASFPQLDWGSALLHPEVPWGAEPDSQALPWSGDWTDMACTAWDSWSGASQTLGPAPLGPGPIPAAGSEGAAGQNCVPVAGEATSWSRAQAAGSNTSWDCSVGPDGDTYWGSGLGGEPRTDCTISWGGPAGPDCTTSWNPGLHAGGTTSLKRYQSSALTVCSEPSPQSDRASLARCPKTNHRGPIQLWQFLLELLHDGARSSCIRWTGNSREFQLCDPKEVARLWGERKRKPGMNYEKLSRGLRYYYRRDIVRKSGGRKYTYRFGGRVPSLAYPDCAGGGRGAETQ
# Method in brief: as §1
# [17] = target: T11, ELF3 (Homo sapiens, UniProt P78545 1-371); conditions: protein: recombinant; tags: N-terminal GST; dsDNA, one strand shown
# T11 sequence: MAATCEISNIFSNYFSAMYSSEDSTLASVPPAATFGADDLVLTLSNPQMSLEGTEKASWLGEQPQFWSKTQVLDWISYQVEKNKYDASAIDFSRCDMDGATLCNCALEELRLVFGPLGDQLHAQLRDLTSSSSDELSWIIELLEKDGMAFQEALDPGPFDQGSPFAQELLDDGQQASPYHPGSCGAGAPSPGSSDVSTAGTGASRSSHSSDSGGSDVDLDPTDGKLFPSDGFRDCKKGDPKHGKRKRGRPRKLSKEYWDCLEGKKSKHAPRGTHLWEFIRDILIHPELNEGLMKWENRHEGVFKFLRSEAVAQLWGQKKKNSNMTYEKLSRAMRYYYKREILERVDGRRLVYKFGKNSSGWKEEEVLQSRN
# Method in brief: as §1
# [18] = target: CRX (Homo sapiens, UniProt O43186 1-299); conditions: protein: recombinant; tags: N-terminal GST; dsDNA, one strand shown
# Method in brief: as §1
# [19] = target: ETV1 (Homo sapiens, UniProt P50549 1-477); conditions: protein: recombinant; tags: N-terminal GST; dsDNA, one strand shown
# Method in brief: as §1
# Chain of SPIB (Q01892 whole entry): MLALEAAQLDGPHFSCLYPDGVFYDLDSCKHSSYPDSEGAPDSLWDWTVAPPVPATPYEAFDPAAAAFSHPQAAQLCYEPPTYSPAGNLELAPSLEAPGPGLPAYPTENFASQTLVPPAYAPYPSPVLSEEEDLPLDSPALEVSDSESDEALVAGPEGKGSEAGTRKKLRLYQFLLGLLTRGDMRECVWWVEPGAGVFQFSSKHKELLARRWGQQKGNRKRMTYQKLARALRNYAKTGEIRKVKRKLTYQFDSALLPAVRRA
# Chain of CRX (O43186 whole entry): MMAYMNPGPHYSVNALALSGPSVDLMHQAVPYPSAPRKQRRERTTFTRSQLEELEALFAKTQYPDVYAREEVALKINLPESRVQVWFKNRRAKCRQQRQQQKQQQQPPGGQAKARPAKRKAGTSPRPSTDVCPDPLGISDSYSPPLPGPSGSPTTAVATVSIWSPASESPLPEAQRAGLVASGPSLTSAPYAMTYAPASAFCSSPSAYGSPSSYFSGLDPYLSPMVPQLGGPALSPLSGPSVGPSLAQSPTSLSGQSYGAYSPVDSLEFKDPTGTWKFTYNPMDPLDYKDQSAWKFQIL
# Chain of ETV1 (P50549 whole entry): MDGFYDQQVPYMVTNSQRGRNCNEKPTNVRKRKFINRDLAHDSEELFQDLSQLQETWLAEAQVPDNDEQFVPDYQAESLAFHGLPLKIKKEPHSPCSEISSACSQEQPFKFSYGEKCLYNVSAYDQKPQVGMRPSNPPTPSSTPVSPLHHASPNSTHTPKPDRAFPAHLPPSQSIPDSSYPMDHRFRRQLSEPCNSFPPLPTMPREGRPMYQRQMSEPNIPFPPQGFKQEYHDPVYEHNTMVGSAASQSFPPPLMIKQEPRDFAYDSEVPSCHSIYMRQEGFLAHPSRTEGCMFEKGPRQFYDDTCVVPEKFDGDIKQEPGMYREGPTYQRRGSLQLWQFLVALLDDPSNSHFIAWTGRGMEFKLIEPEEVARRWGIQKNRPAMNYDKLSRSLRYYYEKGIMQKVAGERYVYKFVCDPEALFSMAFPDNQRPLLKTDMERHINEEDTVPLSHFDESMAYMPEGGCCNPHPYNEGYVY
# Chain of HSF1 (Q00613 whole entry): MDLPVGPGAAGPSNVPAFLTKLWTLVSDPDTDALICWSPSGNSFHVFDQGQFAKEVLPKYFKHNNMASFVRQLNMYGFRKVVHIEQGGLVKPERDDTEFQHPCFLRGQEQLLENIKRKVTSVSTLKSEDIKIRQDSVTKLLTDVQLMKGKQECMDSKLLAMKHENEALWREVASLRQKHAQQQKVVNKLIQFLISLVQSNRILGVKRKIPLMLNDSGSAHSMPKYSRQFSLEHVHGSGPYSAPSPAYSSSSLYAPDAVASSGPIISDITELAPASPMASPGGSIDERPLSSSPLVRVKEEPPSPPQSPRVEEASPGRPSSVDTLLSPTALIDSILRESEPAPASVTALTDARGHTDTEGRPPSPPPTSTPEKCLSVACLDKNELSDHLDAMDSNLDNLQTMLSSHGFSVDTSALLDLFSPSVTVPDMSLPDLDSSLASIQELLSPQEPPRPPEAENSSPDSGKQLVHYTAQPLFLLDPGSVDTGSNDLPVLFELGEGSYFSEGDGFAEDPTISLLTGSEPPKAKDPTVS
# Chain of ELF4 (Q99607 whole entry): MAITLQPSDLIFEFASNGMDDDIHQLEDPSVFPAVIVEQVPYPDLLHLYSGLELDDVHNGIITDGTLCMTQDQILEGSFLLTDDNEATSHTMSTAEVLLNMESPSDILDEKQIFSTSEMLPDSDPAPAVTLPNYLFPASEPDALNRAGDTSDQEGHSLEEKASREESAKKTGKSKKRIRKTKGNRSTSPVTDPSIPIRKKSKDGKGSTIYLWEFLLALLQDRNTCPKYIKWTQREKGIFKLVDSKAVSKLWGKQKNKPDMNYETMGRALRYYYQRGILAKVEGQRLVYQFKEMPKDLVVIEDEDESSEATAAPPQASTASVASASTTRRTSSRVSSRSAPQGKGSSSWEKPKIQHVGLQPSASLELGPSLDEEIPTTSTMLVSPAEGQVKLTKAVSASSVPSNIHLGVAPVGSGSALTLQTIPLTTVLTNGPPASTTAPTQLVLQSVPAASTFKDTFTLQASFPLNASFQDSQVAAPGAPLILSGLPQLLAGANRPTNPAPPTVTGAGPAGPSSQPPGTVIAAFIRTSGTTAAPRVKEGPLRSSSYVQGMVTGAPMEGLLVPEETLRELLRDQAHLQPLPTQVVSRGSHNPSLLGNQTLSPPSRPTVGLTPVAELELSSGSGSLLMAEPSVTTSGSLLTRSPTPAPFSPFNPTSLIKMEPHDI
# Chain of ETV5 (P41161 whole entry): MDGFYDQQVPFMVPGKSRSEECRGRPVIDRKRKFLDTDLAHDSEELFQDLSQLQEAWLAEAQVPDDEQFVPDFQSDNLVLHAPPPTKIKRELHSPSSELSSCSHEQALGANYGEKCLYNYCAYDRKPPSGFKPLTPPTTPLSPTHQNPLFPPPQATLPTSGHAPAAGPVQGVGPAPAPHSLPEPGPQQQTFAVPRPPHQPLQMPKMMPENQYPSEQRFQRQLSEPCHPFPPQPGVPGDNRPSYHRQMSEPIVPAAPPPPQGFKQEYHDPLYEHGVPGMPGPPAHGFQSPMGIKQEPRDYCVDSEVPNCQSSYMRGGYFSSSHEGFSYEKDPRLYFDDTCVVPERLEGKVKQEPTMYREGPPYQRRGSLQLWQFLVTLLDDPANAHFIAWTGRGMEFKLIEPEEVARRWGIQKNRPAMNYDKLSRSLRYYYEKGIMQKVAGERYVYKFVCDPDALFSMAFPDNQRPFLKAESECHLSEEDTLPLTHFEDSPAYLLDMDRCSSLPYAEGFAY
# Chain of ELF1 (P32519 whole entry): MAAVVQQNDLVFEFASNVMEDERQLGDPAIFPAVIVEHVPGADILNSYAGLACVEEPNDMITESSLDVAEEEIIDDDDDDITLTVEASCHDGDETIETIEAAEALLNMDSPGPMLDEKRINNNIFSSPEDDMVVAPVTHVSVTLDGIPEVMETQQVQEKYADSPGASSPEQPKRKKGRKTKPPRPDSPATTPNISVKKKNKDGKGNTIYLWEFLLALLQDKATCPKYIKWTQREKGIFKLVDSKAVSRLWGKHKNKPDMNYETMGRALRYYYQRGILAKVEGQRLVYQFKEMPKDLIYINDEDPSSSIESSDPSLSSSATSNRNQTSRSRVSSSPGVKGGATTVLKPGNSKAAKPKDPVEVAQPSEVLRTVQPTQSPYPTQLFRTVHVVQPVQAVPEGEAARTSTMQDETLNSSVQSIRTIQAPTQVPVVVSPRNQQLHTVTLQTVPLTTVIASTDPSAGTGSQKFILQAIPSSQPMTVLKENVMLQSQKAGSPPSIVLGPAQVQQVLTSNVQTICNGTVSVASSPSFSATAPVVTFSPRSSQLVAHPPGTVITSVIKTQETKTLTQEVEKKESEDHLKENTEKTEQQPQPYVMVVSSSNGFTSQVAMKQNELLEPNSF
sequence,measurement,setting,value
TGGGAT,binding signal,[1],"1.12 fold enrichment (6-mer frequency, TF over GST control)"
same,binding signal,[2],"1.17 fold enrichment (6-mer frequency, TF over GST control)"
same,binding signal,[3],"1.3 fold enrichment (6-mer frequency, TF over GST control)"
same,binding signal,[4],"1.13 fold enrichment (6-mer frequency, TF over GST control)"
same,binding signal,[5],"1.25 fold enrichment (6-mer frequency, TF over GST control)"
same,binding signal,[6],"1.25 fold enrichment (6-mer frequency, TF over GST control)"
same,binding signal,[7],"1.29 fold enrichment (6-mer frequency, TF over GST control)"
same,binding signal,[8],"1.24 fold enrichment (6-mer frequency, TF over GST control)"
same,binding signal,[9],"1.17 fold enrichment (6-mer frequency, TF over GST control)"
same,binding signal,[10],"1.18 fold enrichment (6-mer frequency, TF over GST control)"
same,binding signal,[11],"1.19 fold enrichment (6-mer frequency, TF over GST control)"
same,binding signal,[12],"1.47 fold enrichment (6-mer frequency, TF over GST control)"
same,binding signal,[13],"1.17 fold enrichment (6-mer frequency, TF over GST control)"
same,binding signal,[14],"1.2 fold enrichment (6-mer frequency, TF over GST control)"
same,binding signal,[15],"1.39 fold enrichment (6-mer frequency, TF over GST control)"
same,binding signal,[16],"1.14 fold enrichment (6-mer frequency, TF over GST control)"
same,binding signal,[17],"1.12 fold enrichment (6-mer frequency, TF over GST control)"
same,binding signal,[18],"1.9 fold enrichment (6-mer frequency, TF over GST control)"
same,binding signal,[19],"1.25 fold enrichment (6-mer frequency, TF over GST control)"
